According to PubChem BioAssay:

target: Voltage-gated potassium channel subunit beta-2 (Rattus norvegicus) (UniProt P62483); assay: enhancers of rat Kvbeta2 NADPH turnover – biochemical, NADPH fluorescence, primary screen (AID 623); conditions: Recombinant KvBeta, NADPH fluorescence decrease slope, 10 min; at 10 µM; active compounds read low;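 further: fluorescence intensity change per second fitted from 20 to 320 s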
Sequence (P62483 whole entry, looked up): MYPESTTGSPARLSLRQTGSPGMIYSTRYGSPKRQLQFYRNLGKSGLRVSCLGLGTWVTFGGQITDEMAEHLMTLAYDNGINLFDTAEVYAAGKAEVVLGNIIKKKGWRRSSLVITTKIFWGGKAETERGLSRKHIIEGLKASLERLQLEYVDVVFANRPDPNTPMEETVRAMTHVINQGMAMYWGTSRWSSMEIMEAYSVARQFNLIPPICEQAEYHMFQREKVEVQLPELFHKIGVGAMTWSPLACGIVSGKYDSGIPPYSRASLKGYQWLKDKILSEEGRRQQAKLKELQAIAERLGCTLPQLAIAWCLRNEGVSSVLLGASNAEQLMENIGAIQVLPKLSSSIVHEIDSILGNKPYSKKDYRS

NADPH fluorescence slope, inactive:
COCCNc1nc(C(C)(C)C)nc2c1nnn2Cc1ccccc1Cl -1.9e-06, CNC(=O)CSc1nnc(-c2cc(C)cc(C)c2)o1 -3.9e-05, CC(C(=O)c1ccccc1)n1cnc2ccccc2c1=O (stereo unspecified) -1.2e-05, COC(=O)COc1ccc(C(=O)OC)cc1 1.1e-05, CC(C)(C)OC(=O)N1CCN(c2ccc(NC(=O)c3cc4ccccc4oc3=O)cc2)CC1 -4.9e-05, CCOC(=O)C1=C(Cn2cnc3ccccc32)NC(=O)NC1c1cc(C)ccc1C (stereo unspecified) -1.9e-05, COc1cc(OC)cc(C(=O)NCCN2CCOCC2)c1 1.5e-05, CC1=C(C(=O)OCCOC(C)C)C(c2cc3c(cc2Br)OCO3)C2=C(CCCC2=O)N1 (stereo unspecified) 6.8e-05, Cn1c(=O)c2ccccc2n(Cc2ccccc2F)c1=O -7.1e-05, COc1ccc(-c2noc(CCC(=O)Nc3nc4ccccc4s3)n2)cc1 -3.6e-05, Cc1cc(C)n(Cc2nc3ccccc3n2C)n1 -3.2e-05, COC(=O)c1ccccc1NC(=O)C1CCCCC1C(=O)O (stereo unspecified) -2.1e-05, COc1ccc(OC)c(NC(=O)CCN2CCN(c3ccccc3F)CC2)c1 -3.3e-05, COc1ccc(-c2cn3c(C)c(C(=O)Nc4cc(NC(C)=O)ccc4OC)sc3n2)cc1 -6.9e-06, COc1ccc(-n2nnc3c(=O)n(C/C=C/c4ccccc4)cnc32)cc1 -1.5e-05, Cc1ccc(S(=O)(=O)N2CCCC2C(=O)n2nc(C)cc2C)cc1 (stereo unspecified) -4.4e-05
